Screens deposited in PubChem BioAssay by National Center for Advancing Translational Sciences (NCATS).
Nrf2 activator – qHTS of Nrf2 Activators; AREc32 ARE-luciferase reporter (MCF7-derived line), luminescence, 24 h; Potency, µM (doses to about 46.1 µM), for the others: at the highest dose activation, actives largely listed as activators; 410,000 compounds, 0.31% hits; AID 624171, 2012; also: % of control where 0% means no effect; nearly all actives have a fitted effect of over 65% in size
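ARE activation measured as luciferase luminescence (Steady-Glo, 30 min RT) in AREc32_Fluc cells after 24 hr compound exposure at 37 deg C, 5% CO2; cells seeded overnight at 1000/well in OPTI-MEM, 5% FBS.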
Epigenetic derep – Quantitative High-Throughput Screen for Regulators of Epigenetic Control. murine LDR cells, GFP reporter derepression, 30 h. Potency, µM (top dose mostly 53.9 µM), without a hit: top-dose GFP activation, hits mostly activators. 280,000 compounds, 0.2% hits; also: % of control where 0% means no effect; nearly all actives have a fitted effect of over 60% in size
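Murine LDR cells bearing a silenced CMV-driven GFP reporter were exposed to compound for 30 h at 37 C. After PBS washes, GFP-positive cells (20-120 um objects) counted by laser-scanning microplate cytometry.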
Nrf2 block – Nrf2 qHTS screen for inhibitors; A549 ARE-Fluc reporter, luciferase luminescence, 18-24 h; AID 504444, 2011; Potency, µM (highest dose often 46 µM), without a hit: at the top dose activity change, negative = inhibition, actives largely listed as inhibitors; 360,000 compounds, 2.1% hits; also: % is scaled to controls: 0 for no effect and ±100 for the full control effect; nearly all actives have a fitted effect of over 60% in size
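A549 ARE_Fluc cells, 5000/well, 5% FBS OPTI-MEM; compounds in dose-response, 18-24 h at 37 °C/5% CO2; CellTiter-Fluor viability read (Ex 405/Em 525), then BugLite luciferase luminescence = Nrf2 activity.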
PINK1 modulator – A Quantitative High throughput Screen to Identify Chemical Modulators of PINK1 Expression | PINK1 immunofluorescence, high-content cytometry, 24 h | Potency, µM (titrated, usually from 76.6 µM), without a hit: at the top dose activation (PINK1 increase), actives largely listed as activators | 410,000 compounds, 0.2% hits; active = well fitted activation curve with a large enough effect; inconclusive = small, poorly fitted or top-dose-only effect; cell line not stated here; also: % of control where 0% means no effect; nearly all actives have a fitted effect of over 65% in size
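PINK1 protein, normally rapidly degraded, was detected by immunofluorescence after 24 hour compound treatment of a stable cell line. Titration data (5 concentrations) came from laser-scanning cytometry, with CCCP-treated wells as controls.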
A549 viability – Nrf2 qHTS screen for inhibitors: counterscreen for cytotoxicity; A549 ARE-Fluc cells, CellTiter-Fluor viability, 18-24 h; 390,000 compounds, 0.16% hits; Potency, µM (highest dose often 46 µM), for inactives: at the top dose activity change, negative = cytotoxicity, usual class: inhibitors; also: % is scaled to controls: 0 for no effect and ±100 for the full control effect
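A549 ARE_Fluc cells in 5% FBS OPTI-MEM were exposed to compounds in concentration-response for 18-24 h at 37 deg C. Viability was read by CellTiter-Fluor fluorescence (Ex 405/Em 525) after 30 min, before the luciferase read.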
The depositor's hits bear a star; ? = inconclusive; / = no result shown; [ ] = another dose, or the depositor's remark. This is a sample that favours compounds with a hit; in the whole collection about 2.4% have one here. Unless noted, calls follow the shape of the dose curve; as a rule, active = well fitted curve in the direction sought with a large enough effect; inconclusive = small, poorly fitted or top-dose-only effect, or another doubt; inactive = no such curve, though single readings can be large; an effect the other way counts as inactive or inconclusive. Potency is read from the fitted curve at half-maximal effect.

SMILES | Nrf2 activator | Epigenetic derep | Nrf2 block | PINK1 modulator | A549 viability
COc1ccc(Cn2cccc(NC(=O)Nc3ccc(F)cc3)c2=O)cc1 | 4% | -3% | ? | 1% | -1%
O=C(CNC(=O)c1ccccc1)OC(C(=O)Nc1ccc2c(c1)OCO2)c1ccccc1 (configuration not stated) | / | / | 1% | / | -3%
CCCNC(=S)Nc1ccc(Cl)cc1C | 1% | 0% | 0% | -1% | -2%
Cn1c(=O)c2c(ncn2CC(=O)Nc2cc(S(=O)(=O)N3CCCCC3)ccc2Cl)n(C)c1=O | 2% | / | 21µM* | 0% | -2%
COc1cc(=O)n2c(c1C(=O)NC(C)c1ccco1)CCN(Cc1ccccc1C(F)(F)F)CC2 (configuration not stated) | / | / | / | 0% | /
COc1ccc(NS(=O)(=O)c2ccc(N3CCCCC3)c(NC(=O)C(C)NC(N)=O)c2)cc1 (configuration not stated) | 0% | / | -11% | -1% | -2%
Cc1cccc(CN2C[C@H](Sc3ccccn3)C[C@H]2C(=O)Nc2ccc3sc(C)nc3c2)c1 | / | / | / | -1% | /
Cc1cc(Br)ccc1OCC(=O)N(Cc1nc(-c2ccccc2)no1)C(C)C | 1% | 1% | 18µM* | 3%[38.3 µM] | -2%
Oc1oc(-c2ccco2)nc1C=Nc1ccccc1 | 13µM* | 4% | 1% | -1%[38.3 µM] | -2%
CN(C)c1ncc2nc(-c3ccc(F)cc3)c(=O)n(-c3ccccc3)c2n1 | / | / | / | 14% | /
Cc1ncc2c(c1CNC(=O)c1cncs1)CCN(C(=O)c1ccc(C(F)(F)F)cc1)C2 | / | / | / | 0% | /
Cc1nc(N2CCN(C)CC2)c2nnn(Cc3ccccc3)c2n1 | / | / | 21% | 1% | -6%
Cc1cc[n+](CC#N)cc1 | / | / | / | 1% | /
COc1cccc(/C=c2/[nH]c(=O)/c(=C\c3cccc(OC)c3OC)[nH]c2=O)c1OC | / | / | / | 2% | /
CCS(=O)(=O)NCc1c(C)ncc2c1CCN(C(=O)c1ccc(F)cc1)C2 | / | / | / | -1% | /
COc1cccc(C(=O)NCc2nc(-c3cccc(NC(=O)c4ccoc4C)c3)oc2C)c1OC | / | / | / | 0% | /
COCCNC(=O)C1CCN(S(=O)(=O)c2ccc3c(c2)CCCN3C(C)=O)CC1 | 0% | 1% | / | -1% | -3%
COc1ccccc1OCC(=O)N(Cc1nc(-c2ccccc2)no1)C(C)C | 2% | / | 13µM* | 13% | -12%
CC1CCC2C(=O)N(c3ccc(Cc4ccncc4)cc3)C(=O)C2C1 (configuration not stated) | -1% | 0% | 10µM* | 1% | -14%
Cc1nn(CCCC(=O)Nc2cccc(F)c2)c(=O)c2c1sc1ccccc12 | -1% | 13% | 2.6µM* | 1% | -13%
O=S(=O)(NCc1ccc2c(c1)OCO2)c1cccc(F)c1 | 0% | / | 5% | 1% | -2%
CCC1(C2CCN(Cc3cc4ccccc4o3)CC2)NC(=O)N(CC2COc3ccccc3O2)C1=O (configuration not stated) | / | / | / | 0% | /
CC(=O)c1cccc(Nc2nc(-c3sc(C)nc3C)cs2)c1 | 6% | / | 23µM* | 6% | -16%
COCCNC(=O)c1c[nH]c2ccc(S(=O)(=O)N3CCc4ccccc43)cc2c1=O | 0% | 0% | 16µM* | 1% | -9%
Cc1cc(NC(=O)CS(=O)(=O)c2cn(Cc3cccc(F)c3)c3ccccc23)no1 | 1% | 0% | 23µM* | 3% | ?
SMILES | Nrf2 activator | Epigenetic derep | Nrf2 block | PINK1 modulator | A549 viability
Cc1ccc(C(=O)Nc2ccc(-c3cn4cccnc4n3)cc2)cc1C | -1% | -1% | 23µM* | 4% | -11%
COc1ccc(S(=O)(=O)NCC(c2ccco2)S(=O)(=O)c2cccs2)cc1F (configuration not stated) | 15% | 0% | / | 3% | -2%
CN(C)S(=O)(=O)c1ccc2c(c1)nc(CCC(=O)NCC1CCCCC1)n2C | 0% | 0% | -3% | -1% | 1%
CC(C)Oc1ccc(-c2nc(-c3cccnc3)no2)cc1 | / | / | / | 4% | /
CCCCCCc1cc2cc(S(=O)(=O)c3ccc(F)c(Cl)c3)c(=O)oc2cc1O | 0% | -1% | ? | 13µM* | ?
O=C(Nc1cccc(Cl)c1)c1c(NC(=O)C(F)(F)F)sc2c1CCCC2 | 0% | -2% | ? | 40µM* | ?
CCc1cccc(-n2c(C)nc3c(cnn3-c3ccc(Cl)cc3)c2=O)c1 | -1% | 0% | 16µM* | 2% | 0%
O=[N+]([O-])c1ccc(N2CCN(c3ccc(O)cc3)CC2)cn1 | 1% | / | 21µM* | 0% | -27%
Cc1c(CCO)c(=O)n2c([nH]c3ccccc32)c1C#N | 7% | / | -15% | -3% | -9%
O=C(CN1CC(=O)Oc2ccccc21)OCC(=O)c1cccc(Br)c1 | 13µM* | 1% | -3% | 1% | -7%
Cc1cccc(NC(=S)N/N=C/c2ccc([N+](=O)[O-])s2)c1 | -1% | 11% | 11µM* | 2% | ?
CSc1ccccc1C(=O)NCC1Cc2cc(F)cc(-c3cnccn3)c2O1 (configuration not stated) | / | / | / | 2% | /
OC1(c2cccnc2)CCN(Cc2ccc3c(c2)CN(Cc2ccsc2)CCO3)CC1 | / | / | / | 0% | /
Cc1nn(C)c(Cl)c1S(=O)(=O)N(Cc1ccco1)c1ncnc2nc[nH]c12 | / | / | -14% | -1% | 7%
COc1ccc(C)cc1NC(=O)c1c(C(=O)Nc2cccc(C)c2C)sc2nc(C)cc(=O)n12 | -1% | -1% | -2% | 1% | -2%
CCn1c(=N)n(CC(=O)c2ccco2)c2ccccc21 | 10µM* | 0% | -19% | / | -26%
Cc1oc(-c2cccc(Br)c2)nc1Cn1c(SCc2cccc(F)c2)nc2cccnc21 | 0% | -1% | 13µM* | 2% | -25%
COc1ccccc1NS(=O)(=O)c1ccc(C(=O)N2CCCC(C)C2)cc1 (configuration not stated) | 0% | / | 8% | -1% | -6%
Cc1cccc(N2CCN(C(=O)c3ccc(NC(=O)CC4SC(N5CCCC5)=NC4=O)cc3)CC2)c1C (configuration not stated) | 4% | / | ? | 1% | 2%
